Measurements: PubChem BioAssay (NCI)
The panel holds about 79,000 compounds, 15% with a hit somewhere; the sample as a whole holds those more often. Unmarked numbers belong to inactive results. Active and inactive are the calls of the source. No stated cut-off is given here; in the data, active means growth inhibition above about 70%; inactive means the rest.

How the values were obtained:
[1] = NCI Yeast Anticancer Drug Screen. Data for the rad50 strain (AID 155);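 further: 0% = growth of vehicle-only cultures of the same strain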; details: S. cerevisiae rad50 strain growth inhibition; at 50.0 µM; active compounds read high
In short: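 DNA repair mutant yeast, compound exposure, growth read-out; inhibition is taken relative to vehicle.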

[2] = NCI Yeast Anticancer Drug Screen. Data for the mec2-1 strain (AID 157); details: S. cerevisiae mec2-1 strain, at 50.0 µM, active compounds read high
In short: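 Yeast mec2-1 mutant treated with compound. Readout: growth inhibition vs vehicle controls.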

[3] = NCI Yeast Anticancer Drug Screen. Data for the sgs1 mgt1 strain (AID 161);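 further: 0% = growth of cultures given vehicle only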; details: S. cerevisiae sgs1 mgt1 strain, at 50.0 µM, active compounds read high
In short: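 Inhibition of yeast growth, normalised to vehicle-treated controls, is reported for a strain bearing genetic alterations in DNA damage repair.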

[4] = NCI Yeast Anticancer Drug Screen. Data for the cln2 rad14 strain (AID 165);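 further: 0% = growth equal to vehicle treated cultures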; details: S. cerevisiae cln2 rad14 strain, at 50.0 µM, active compounds read high
In short: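 cln2 rad14 yeast strain; compound exposure; growth inhibition read vs vehicle controls.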

[5] = NCI Yeast Anticancer Drug Screen. Data for the bub3 strain (AID 167); details: S. cerevisiae bub3 mutant strain, at 50.0 µM, active compounds read high
In short: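 In this screen, a yeast mutant lacking normal mitotic checkpoint function is challenged with compound. Relative growth versus vehicle gives the inhibition value.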

[6] = NCI Yeast Anticancer Drug Screen. Data for the mlh1 rad18 strain (AID 175); details: S. cerevisiae mlh1 rad18 strain growth inhibition; at 50.0 µM; active compounds read high
In short: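 Yeast w/ defined DNA-repair lesions; compound exposure; growth vs vehicle controls → % inhibition.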

N/N=C(\N)N(Cc1ccccc1)c1ccccc1
growth inhibition [1]: 10.3% | growth inhibition [2]: 25.7% | growth inhibition [3]: 2.85% | growth inhibition [4]: -11.6% | growth inhibition [5]: -2.6% | growth inhibition [6]: 4.75%

Cc1cccc(NS(=O)(=O)c2ccc3c(c2)OCCOCCOCCOCCO3)c1
growth inhibition [1]: 1.65% | growth inhibition [2]: -11.1% | growth inhibition [3]: 7.05% | growth inhibition [4]: -28% | growth inhibition [5]: -11.4% | growth inhibition [6]: -9.45%

O=C(Nc1ccc(Br)cc1)C(=O)C(C(=O)c1ccccc1F)C1OC(=O)c2ccccc21 (stereo unspecified)
growth inhibition [1]: -17.6% | growth inhibition [2]: -1.65% | growth inhibition [3]: -13.8% | growth inhibition [4]: -50.9% | growth inhibition [5]: -5.4% | growth inhibition [6]: 7%

Cc1cc2nc3ccc(O)cc3[n+](C)c2cc1N
growth inhibition [1]: 57.7% | growth inhibition [2]: 28.6% | growth inhibition [3]: 31.6% | growth inhibition [4]: 31.1% | growth inhibition [5]: 15.9% | growth inhibition [6]: 26.3%

CC(=O)Nc1cccc(Cc2cccc(NC(C)=O)c2)c1
growth inhibition [1]: 2.75% | growth inhibition [2]: -13.3% | growth inhibition [3]: -11.9% | growth inhibition [4]: -43.4% | growth inhibition [5]: -5.1% | growth inhibition [6]: -11.6%

Cc1nc(-n2nc(-c3ccccc3)cc2-c2ccccc2)sc1C(/C=C/c1ccc([N+](=O)[O-])cc1)=N/NC(=O)c1ccncc1
growth inhibition [1]: 47.4% | growth inhibition [2]: 36.7% | growth inhibition [3]: 17.9% | growth inhibition [4]: -24.7% | growth inhibition [5]: 46.1% | growth inhibition [6]: 58.5%

Cc1c(Cl)cccc1NC(=O)C(=O)C1C(=O)CC(C)(C)CC1=O
growth inhibition [1]: 10.6% | growth inhibition [2]: 6.8% | growth inhibition [3]: -1.2% | growth inhibition [4]: 7.85% | growth inhibition [5]: 15.2% | growth inhibition [6]: 18.8%

CCCn1c(C)nc2cc(C(F)(F)F)cc(N)c21
growth inhibition [1]: 14.3% | growth inhibition [2]: 11.4% | growth inhibition [3]: 1.55% | growth inhibition [4]: -35.4% | growth inhibition [5]: 17.9% | growth inhibition [6]: 5.5%

CCOc1ccccc1Br
growth inhibition [1]: -2.05% | growth inhibition [2]: 8.65% | growth inhibition [3]: -2.05% | growth inhibition [4]: -9.8% | growth inhibition [5]: 1% | growth inhibition [6]: -38.2%

O=[N+]([O-])c1ccccc1Oc1ccccc1
growth inhibition [1]: 33.6% | growth inhibition [2]: -8.65% | growth inhibition [3]: 5.65% | growth inhibition [4]: 14.2% | growth inhibition [5]: -14.7% | growth inhibition [6]: 8%

CC(C)C(=O)OC1c2cc(OCCN(C)C)ccc2CC1C (stereo unspecified)
growth inhibition [1]: -11% | growth inhibition [2]: -6.75% | growth inhibition [3]: -8.3% | growth inhibition [4]: -27.9% | growth inhibition [5]: -5.95% | growth inhibition [6]: -33.9%

CC12C=CC(=O)C=C1CCC1C3CC(F)C(O)(C(=O)CO)C3(C)CC(O)C12F (stereo unspecified)
growth inhibition [1]: -6.35% | growth inhibition [2]: 2.25% | growth inhibition [3]: 3.25% | growth inhibition [4]: 25.2% | growth inhibition [5]: 14.8% | growth inhibition [6]: 3.3%

O=C(/C=C/c1ccccc1)Nc1ccc([N+](=O)[O-])cc1Cl
growth inhibition [1]: 4.75% | growth inhibition [2]: 10.7% | growth inhibition [3]: 12% | growth inhibition [4]: -1.95% | growth inhibition [5]: 26.2% | growth inhibition [6]: 18.5%

CC(=O)N=C1N(/C=C2\C(=O)Oc3ccccc3C2=O)C(=O)/C(=C/c2ccc(NC(C)=O)cc2)N1C
growth inhibition [1]: -32.8% | growth inhibition [2]: -26.3% | growth inhibition [3]: 34.2% | growth inhibition [4]: 7.7% | growth inhibition [5]: -31.1% | growth inhibition [6]: -12.3%

FC(F)(F)c1cccc(C2SCc3nc4ccccc4n32)c1 (stereo unspecified)
growth inhibition [1]: -16.4% | growth inhibition [2]: 6.6% | growth inhibition [3]: 7.1% | growth inhibition [4]: 0.45% | growth inhibition [5]: 23.9% | growth inhibition [6]: 21.7%

COc1cc(C(=O)C/C(CCC(=O)Nc2ccccc2[N+](=O)[O-])=N\NC(=O)CC#N)ccc1O
growth inhibition [1]: -25.9% | growth inhibition [2]: -20.8% | growth inhibition [3]: -36.7% | growth inhibition [4]: -11.4% | growth inhibition [5]: -11.6% | growth inhibition [6]: -31.4%

CC1CC(C)NC(C)C1 (stereo unspecified)
growth inhibition [1]: -17.1% | growth inhibition [2]: -25.6% | growth inhibition [3]: -50% | growth inhibition [4]: 3.15% | growth inhibition [5]: -10.9% | growth inhibition [6]: -7.6%

CC(C)(C)[N+](=O)[O-]
growth inhibition [1]: -17.2% | growth inhibition [2]: -27.1% | growth inhibition [3]: -10.7% | growth inhibition [4]: 4.95% | growth inhibition [5]: 1.4% | growth inhibition [6]: 17.1%

C=C(C)CC(O)CCCCC (stereo unspecified)
growth inhibition [1]: 15.1% | growth inhibition [2]: -5.85% | growth inhibition [3]: 19.7% | growth inhibition [4]: -33.9% | growth inhibition [5]: 17.3% | growth inhibition [6]: -13.3%

Clc1ccc(Cl)c(Nc2ccnc(SCc3ccccc3)n2)c1
growth inhibition [1]: 42.1% | growth inhibition [2]: 25.9% | growth inhibition [3]: -27.5% | growth inhibition [4]: 14.4% | growth inhibition [5]: -7% | growth inhibition [6]: 24.9%

O=C(Nc1cc(Cl)ccc1Cl)Oc1c(Cl)cc(Cl)c(Cl)c1[N+](=O)[O-]
growth inhibition [1]: 10.2% | growth inhibition [2]: -37.1% | growth inhibition [3]: 29.1% | growth inhibition [4]: -33.8% | growth inhibition [5]: -0.55% | growth inhibition [6]: 15.8%

CC1C(OC(=O)CCl)CCC2C1(C)CCC1C2(C)CCC2(C)C3CC(C)(C)CCC3(C)CCC12C (stereo unspecified)
growth inhibition [1]: -13.2% | growth inhibition [2]: 1% | growth inhibition [3]: -1.85% | growth inhibition [4]: -12.2% | growth inhibition [5]: 2.15% | growth inhibition [6]: -10.2%

O=C1CC(=O)C(C(=O)c2ccccc2)N1 (stereo unspecified)
growth inhibition [1]: 18.3% | growth inhibition [2]: 8.55% | growth inhibition [3]: 5.3% | growth inhibition [4]: 1.8% | growth inhibition [5]: 7.8% | growth inhibition [6]: -2.45%

COn1c(-c2ccccc2)nc2c1C(=O)N(C)CN2C
growth inhibition [1]: -14.2% | growth inhibition [2]: 1.7% | growth inhibition [3]: 7.3% | growth inhibition [4]: -47.8% | growth inhibition [5]: -6.9% | growth inhibition [6]: 5.4%

COc1ccc(/C=C/C(=O)C(C)(C)C)cc1OC
growth inhibition [1]: 25.4% | growth inhibition [2]: 3.9% | growth inhibition [3]: 3.6% | growth inhibition [4]: 31.5% | growth inhibition [5]: 27.9% | growth inhibition [6]: 23.2%

C[N+](C)(C)CCCc1ccc2oc3ccccc3c2c1
growth inhibition [1]: 21.8% | growth inhibition [2]: 8.65% | growth inhibition [3]: 7.35% | growth inhibition [4]: 6.15% | growth inhibition [5]: 0.7% | growth inhibition [6]: 7.95%

COC(=O)C(CSSCC(C(=O)NC(Cc1ccccc1)C(=O)NCC(=O)OC(C)(C)C)N1C(=O)CCC1=O)NC(=O)OCc1ccccc1 (stereo unspecified)
growth inhibition [1]: -29.2% | growth inhibition [2]: 11.4% | growth inhibition [3]: -5.45% | growth inhibition [4]: -45.4% | growth inhibition [5]: -51.4% | growth inhibition [6]: 18.9%

COC(=O)C1=C(\N2CCOCC2)CCCC/C=C\1C(=O)OC
growth inhibition [1]: -2.55% | growth inhibition [2]: 1.15% | growth inhibition [3]: -4.9% | growth inhibition [4]: -10.3% | growth inhibition [5]: 3.65% | growth inhibition [6]: -4.5%

O=C1C=CC(=O)C1N=Nc1ccccc1
growth inhibition [1]: 43.9% | growth inhibition [2]: 19.1% | growth inhibition [3]: 16.9% | growth inhibition [4]: 18.3% | growth inhibition [5]: -3.15% | growth inhibition [6]: 28.3%

CC(O)c1cc2c(s1)C(=O)c1scc(C(C)O)c1C2=O (stereo unspecified)
growth inhibition [1]: 89.8% (active) | growth inhibition [2]: 93.1% (active) | growth inhibition [3]: 92% (active) | growth inhibition [4]: 90.8% (active) | growth inhibition [5]: 91.4% (active) | growth inhibition [6]: 90.8% (active)

O=C(CCl)OCCN(CCOC(=O)CCl)Cc1coc2ccccc2c1=O
growth inhibition [1]: -4.35% | growth inhibition [2]: -16.2% | growth inhibition [3]: -4.85% | growth inhibition [4]: -23.4% | growth inhibition [5]: -1.1% | growth inhibition [6]: -5.65%

O=C(NCCCBr)Nc1cccc2c1CCCC2
growth inhibition [1]: -7.45% | growth inhibition [2]: 5.9% | growth inhibition [3]: 2.5% | growth inhibition [4]: -31.5% | growth inhibition [5]: -20.9% | growth inhibition [6]: -21.1%

CONS(=O)c1ccc(Cl)cc1 (stereo unspecified)
growth inhibition [1]: 10.8% | growth inhibition [2]: 28.2% | growth inhibition [3]: 6.35% | growth inhibition [4]: -27.2% | growth inhibition [5]: 4.95% | growth inhibition [6]: 11%

CCOC(=O)c1ccc(N=Cc2cccs2)cc1
growth inhibition [1]: -1.9% | growth inhibition [2]: 28.4% | growth inhibition [3]: 17.1% | growth inhibition [4]: 9.5% | growth inhibition [5]: 0% | growth inhibition [6]: 17.4%

CCCCCC1CCC(O)CC1 (stereo unspecified)
growth inhibition [1]: 16.1% | growth inhibition [2]: 6.55% | growth inhibition [3]: 21.1% | growth inhibition [4]: -61.4% | growth inhibition [5]: 4.2% | growth inhibition [6]: -7.55%

CCOC(=O)CCc1ccc(NC(=O)/C=C/c2ccc([N+](=O)[O-])o2)cc1
growth inhibition [1]: 55% | growth inhibition [2]: 29.1% | growth inhibition [3]: 56.3% | growth inhibition [4]: 53.8% | growth inhibition [5]: 34.8% | growth inhibition [6]: 36.7%

O=C(Oc1c(Cl)c(Cl)c(Cl)c(Cl)c1Cl)c1ccc([N+](=O)[O-])cc1
growth inhibition [1]: -27.6% | growth inhibition [2]: -1.55% | growth inhibition [3]: -26.6% | growth inhibition [4]: -49% | growth inhibition [5]: 3.9% | growth inhibition [6]: -9.25%

N/C(=N/O)c1cn(C2OC(CO)C(O)C2O)c2ncnc(NO)c12 (stereo unspecified)
growth inhibition [1]: 9.65% | growth inhibition [2]: -20.6% | growth inhibition [3]: -0.2% | growth inhibition [4]: -1.15% | growth inhibition [5]: -16.1% | growth inhibition [6]: 4.1%

O=S(=O)(O)c1ccc(O)c2ncccc12
growth inhibition [1]: 20.2% | growth inhibition [2]: 16.4% | growth inhibition [3]: 23.6% | growth inhibition [4]: 21.4% | growth inhibition [5]: 12.1% | growth inhibition [6]: 25.9%

CCOC(=O)/C(CC)=N\O
growth inhibition [1]: 8.55% | growth inhibition [2]: -4.85% | growth inhibition [3]: 3.75% | growth inhibition [4]: 3.25% | growth inhibition [5]: -4.45% | growth inhibition [6]: 19.2%

CC(CC(C(=O)N(C)C)(c1ccccc1)c1ccccc1)[N+](C)(C)[O-] (stereo unspecified)
growth inhibition [1]: 5.5% | growth inhibition [2]: 17.4% | growth inhibition [3]: 0.1% | growth inhibition [4]: 11.9% | growth inhibition [5]: 13.3% | growth inhibition [6]: 3.8%
